Compound activity as filed in PubChem BioAssay.
HT1080 IDH1KD tx: toxicity to HT-1080 IDH1 knockdown cells (counter line) | Potency, µM (series often up to 46.1 µM), without a hit: at the top dose activity, negative = toxicity, usual class: cytotoxic | actives 2% (n = 360,000) | HT-1080 IDH1 knockdown viability, ATP luminescence, 48 h;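 further: 0% = DMSO wells and -100% = cell-free medium wells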
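Luminescent ATP read-out (CellTiter-Glo, 10 min at room temperature) after 48 h compound exposure at 37 °C gave viability of IDH1-knockdown HT-1080 cells. Activity was normalised to DMSO and cell-free wells, then fitted as concentration-response curves.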
KB-3-1 cytotox: kills parental KB-3-1 adenocarcinoma cells. actives 1.4% (n = 400,000). Potency, µM (titrated, usually from 46.1 µM), actives largely listed as cytotoxic. KB-3-1 viability, CellTiter-Glo ATP luminescence, 72 h. AID 1347075; further: on the % scale 0 is the no-effect control and ±100 the full control effect; nearly all actives have a fitted effect of over 60% in size
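KB-3-1 cells, DMEM (no phenol red) + 10% FBS; compound by pin transfer, 72 h, 37 °C. Readout: CellTiter-Glo luminescence after 10 min. Data normalized, curve-fitted.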
HT1080-NT tox: kills 2HG-producing HT-1080-NT fibrosarcoma cells; Potency, µM (titrated, usually from 46.1 µM), for the others: at the highest dose activity, negative = less viability, most hits filed as cytotoxic; HT-1080-NT fibrosarcoma viability, CellTiter-Glo ATP luminescence, 48 h; actives 1.6% (n = 360,000);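 further: NT is the 2HG producing partner of a matched IDH1 knockdown line; 0% = DMSO-treated cells and -100% = media-only wells without cells; nearly all actives have a fitted effect of over 55% in size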
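Fibrosarcoma NT cells, 750 per well in 5% FBS RPMI, were exposed to compound for 48 hours. Viability: CellTiter-Glo luminescence.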
MCF10A rereplic: inducers of DNA re-replication in MCF 10A breast cells. MCF 10A DNA re-replication, Hoechst nuclear intensity, 48 h. Potency, µM (series often up to 46.1 µM), for inactives: at the highest dose activity, positive = re-replication, actives largely listed as activators. actives 2.9% (n = 350,000). AID 624296; further: % of control where 0% means no effect; nearly all actives have a fitted effect of over 50% in size
KB-V1 MDR tox: KB-V1 MDR subline cytotoxicity; Potency, µM (doses to about 46.1 µM), actives largely listed as cytotoxic; KB-V1 MDR cells viability, CellTiter-Glo, 72 h; actives 3.4% (n = 400,000); AID 1347076; further: on the % scale 0 is the no-effect control and ±100 the full control effect; nearly all actives have a fitted effect of over 60% in size
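qHTS viability screen in drug-selected KB-V1 MDR cells: 72 h compound treatment at 37 degrees C, ATP luminescence end point.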
SW480 rereplic: induces DNA re-replication in SW480 colon adenocarcinoma cells; SW480 DNA re-replication, Hoechst DNA content imaging, 48 h; Potency, µM (top dose mostly 46.1 µM), for inactives: top-dose re-replication activation, most hits filed as activators; actives 1.8% (n = 340,000); AID 624297; further: % of control where 0% means no effect; nearly all actives have a fitted effect of over 55% in size
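Cells (250 per well) received 23 nL compound or DMSO by pin tool and were kept 48 hr at 37 C, 5% CO2. Nuclei were then stained with Hoechst for 40 min and scanned for DNA content.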
Active calls of the source: *; i = inactive; ? = inconclusive; . = no result given; [ ] = another dose, or the depositor's remark. An excerpt weighted towards active compounds, which were near 8% of everything screened. The call rests on the fitted dose curve; in most records, active means well fitted curve in the direction sought with a large enough effect; inconclusive means small, poorly fitted or top-dose-only effect, or another doubt; inactive means no such curve, though single readings can be large; an effect the other way counts as inactive or inconclusive. Potency means the concentration at half of the fitted maximal effect.

SMILES	HT1080 IDH1KD tx	KB-3-1 cytotox	HT1080-NT tox	MCF10A rereplic	KB-V1 MDR tox	SW480 rereplic
CN(NC(=O)Nc1ccccc1)c1cnn(C)c(=O)c1Cl	3%	i	-13%	2.3µM*	?	3%
CCC1C/C(=C\c2cc(OC)c(OC)cc2OC)C(=O)/C(=C/c2cc(OC)c(OC)cc2OC)C1 (stereo not drawn)	21µM*	?	13µM*	4.6µM*	i	18µM*
COC(=O)c1ccccc1NC(=O)CN1CCN(c2ccccn2)CC1	3%	i	0%	-3%	i	2%
Cc1cccc(OCCC(=O)OC(C)C(=O)Nc2ccc(Cl)cn2)c1 (stereo not drawn)	2%	i	3%	-2%	i	-13%
O=C(NCc1cccs1)C(=O)NCC1OCCCN1S(=O)(=O)c1cccs1 (stereo not drawn)	-4%	i	2%	-12%	i	-2%
Cc1ccc(C(CNS(=O)(=O)c2ccc(F)cc2C)N2CCN(C)CC2)cc1 (stereo not drawn)	-17%	i	-30%	3%	i	-79%
Cc1ccc(C)c(N2CCN(C(=O)CCc3nc(-c4ccccc4F)no3)CC2)c1	6%	i	-2%	16µM*	i	3%
COc1ccc(-c2cccc(-c3nc4ccc(Cl)cn4c3NC3CCCCC3)c2)cc1	1%	?	6%	15µM*	i	?
CC(C)(C)c1ccc(C2CC2C(=O)N/N=C\c2ccc[nH]2)cc1 (stereo not drawn)	1.6µM*	15µM*	2.6µM*	?	?	?
O=[N+]([O-])c1cc(-c2nc(-c3ccncc3)no2)ccc1NCc1ccccc1	.	i	.	.	i	.
COC(=O)c1c(C(=O)c2ccc(Br)cc2)n(C)c2ccccc12	-11%	?	-1%	12%	21µM*	8%
COc1cc2c(cc1OC)CN(C(=O)c1ccc([N+](=O)[O-])o1)CC2	?	i	13µM*	?	?	6.5µM*
COc1ccc(NC(=O)Cn2c(=O)n(Cc3ccco3)c(=O)c3sc4ccccc4c32)cc1Cl	.	i	.	.	i	.
O=C1OCCN1C(=O)[C@H]1[C@H](c2ccc(Cl)cc2)C(c2ccc(F)cc2)=NN1c1ccccc1	-22%	?	-16%	3.7µM*	?	?
COc1ccc(C(CCNCc2ccc(OC(C)C)cc2)c2ccccc2OC)cc1 (stereo not drawn)	?	?	?	?	23µM*	?
Cc1cc(NC(=O)CSc2nc3c(cc2C#N)CCC3)no1	-8%	i	7%	?	i	15µM*
C#CCOCCOCCOCCNc1nc(N2CCN(C(=O)CCCCCCCCCCNC(=O)[C@H](CCCCN)n3cc(CCO)nn3)CC2)nc(N2CCN(C(=O)CCCCCCCCCCNC(=O)[C@H](CCCCN)n3cc(C[C@@H](C)CC)nn3)CC2)n1	?	i	?	?	i	-6%[9.22 µM]
N#CCC(=O)N/N=C\c1ccccc1OC/C=C/c1ccccc1	-19%	i	-13%	183%	i	16µM*
Cc1ccc(S(=O)(=O)c2cnc(SCC(=O)Nc3ccc4c(c3)OCCO4)[nH]c2=O)cc1	.	i	.	.	i	.
COc1nc(-c2ccc(C)cc2)ccc1-c1noc(-c2ccc(C(C)(C)C)cc2)n1	.	i	.	.	i	.
Cc1ccc(C)c(N(CC(=O)Nc2cc(Cl)ccc2Oc2ccccc2)S(C)(=O)=O)c1	-7%	?	-14%	7%	21µM*	2%
COc1ccc(C2CC(=O)c3cnc(NC(=O)c4ccccc4)nc3C2)c(OC)c1 (stereo not drawn)	-26%	?	-16%	21µM*	?	?
CCOc1ccc(-c2nc(CNC(=O)NC3CCCCC3)c(C)o2)cc1	.	i	.	.	i	.
CCOC(=O)C1=C(C)NC(=O)NC1/C(C)=C/c1ccccc1 (stereo not drawn)	?	i	-15%	10%	21µM*	-2%
O=C(Nc1nccs1)c1cc(-c2ccncc2)nc2ccccc12	-18%	i	2%	-11%	?	0%
SMILES	HT1080 IDH1KD tx	KB-3-1 cytotox	HT1080-NT tox	MCF10A rereplic	KB-V1 MDR tox	SW480 rereplic
CNC(=S)N/N=C/c1c(C)nn(-c2cccc(Cl)c2)c1Cl	?	i	-21%	12%	i	8%
CCC(C)(C(=O)NC1CCCC1)N(CC1CCCO1)C(=O)c1ccc2c(c1)OCO2 (stereo not drawn)	14%	i	1%	36%[0.0737 µM]	i	0%
CCCc1nnc(SCC(=O)Nc2ccccc2Cl)n1CC1CCCO1 (stereo not drawn)	6%	i	4%	9%	i	-4%
O=C(NC1CC(=O)c2sccc21)c1ccc(Cl)cc1Cl (stereo not drawn)	2%	i	1%	8%	i	6%
Cc1ccccc1C(=O)NC(=S)Nc1ccccc1C(F)(F)F	3%	i	4%	-1%	i	9%
CCCNC(=O)c1c(N)n(-c2cccc(OC)c2)c2nc3ccccc3nc12	-14%	i	-13%	7.3µM*	?	?
O=C1c2cccc3cccc(c23)C(=O)N1Cc1cccnc1	4%	i	2%	0%	i	-15%
